Assay results from PubChem BioAssay.
Calls of active or inactive are those of the source. Unless noted, no rule for the calls is given here.

Assay: MDA-MB-436 breast carcinoma cell growth inhibition, synergistic combos for chromothripsis tumors, BGB or cisplatin combos (AID 1671458);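 also: cells exposed for 96 hours; 0% = vehicle DMSO and 100% = killing by high DMSO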
Conditions: MDA-MB-436 breast carcinoma growth inhibition, drug combinations; at 0.5 µM; stronger effect = higher value

Compound	inhibition
O=c1cc(-c2cccc3c2Sc2ccccc2S3)oc(N2CCOCC2)c1	-26.6% (inactive)
CCc1c2c(nc3ccc(O)cc13)-c1cc3c(c(=O)n1C2)COC(=O)[C@]3(O)CC	72.1% (inactive)
O=c1[nH]c(-c2ccc(C(F)(F)F)cc2)nc2c1CSCC2	-4.6% (inactive)

Same assay, conditions: MDA-MB-436 breast carcinoma growth inhibition, drug combinations; measured here: BGB combination; at 0.5 µM; stronger effect = higher value

Compound	inhibition
O=c1cc(-c2cccc3c2Sc2ccccc2S3)oc(N2CCOCC2)c1	-22.1%
CCc1c2c(nc3ccc(O)cc13)-c1cc3c(c(=O)n1C2)COC(=O)[C@]3(O)CC	67%
O=c1[nH]c(-c2ccc(C(F)(F)F)cc2)nc2c1CSCC2	-1.61%

Same assay, conditions: MDA-MB-436 breast carcinoma growth inhibition, drug combinations; measured here: BGB combination; at 5 µM; stronger effect = higher value

Compound	inhibition
O=c1cc(-c2cccc3c2Sc2ccccc2S3)oc(N2CCOCC2)c1	-25.2%
CCc1c2c(nc3ccc(O)cc13)-c1cc3c(c(=O)n1C2)COC(=O)[C@]3(O)CC	73.3%
O=c1[nH]c(-c2ccc(C(F)(F)F)cc2)nc2c1CSCC2	-2.42%

Same assay, conditions: MDA-MB-436 breast carcinoma growth inhibition, drug combinations; measured here: cisplatin combination; at 0.5 µM; stronger effect = higher value

Compound	inhibition
O=c1cc(-c2cccc3c2Sc2ccccc2S3)oc(N2CCOCC2)c1	-36.1%
CCc1c2c(nc3ccc(O)cc13)-c1cc3c(c(=O)n1C2)COC(=O)[C@]3(O)CC	71.2%
O=c1[nH]c(-c2ccc(C(F)(F)F)cc2)nc2c1CSCC2	-18.2%

Same assay, conditions: MDA-MB-436 breast carcinoma growth inhibition, drug combinations; measured here: cisplatin combination; at 5 µM; stronger effect = higher value

Compound	inhibition
O=c1cc(-c2cccc3c2Sc2ccccc2S3)oc(N2CCOCC2)c1	-24.3%
CCc1c2c(nc3ccc(O)cc13)-c1cc3c(c(=O)n1C2)COC(=O)[C@]3(O)CC	84.4%
O=c1[nH]c(-c2ccc(C(F)(F)F)cc2)nc2c1CSCC2	-5.9%

Assay: UWB1.289_BRCA1 ovarian cancer growth, cell-based, BGB or cisplatin combinations (AID 1671459; in the data active = inhibition above about 80%)
Conditions: UWB1.289 BRCA1 ovarian carcinoma, drug combinations, BGB combination, concentration series, at 5 µM, stronger effect = higher value

Compound	inhibition
O=c1cc(-c2cccc3c2Sc2ccccc2S3)oc(N2CCOCC2)c1	-14.2%
CCc1c2c(nc3ccc(O)cc13)-c1cc3c(c(=O)n1C2)COC(=O)[C@]3(O)CC	102%
O=c1[nH]c(-c2ccc(C(F)(F)F)cc2)nc2c1CSCC2	-5.61%

Same assay, conditions: UWB1.289 BRCA1 ovarian carcinoma, drug combinations, at 0.5 µM, stronger effect = higher value

Compound	inhibition
O=c1cc(-c2cccc3c2Sc2ccccc2S3)oc(N2CCOCC2)c1	-17.9% (inactive)
CCc1c2c(nc3ccc(O)cc13)-c1cc3c(c(=O)n1C2)COC(=O)[C@]3(O)CC	81.6% (active)
O=c1[nH]c(-c2ccc(C(F)(F)F)cc2)nc2c1CSCC2	0.36% (inactive)

Same assay, conditions: UWB1.289 BRCA1 ovarian carcinoma, drug combinations, cisplatin combination, concentration series, at 5 µM, stronger effect = higher value

Compound	inhibition
O=c1cc(-c2cccc3c2Sc2ccccc2S3)oc(N2CCOCC2)c1	-3.21%
CCc1c2c(nc3ccc(O)cc13)-c1cc3c(c(=O)n1C2)COC(=O)[C@]3(O)CC	105%
O=c1[nH]c(-c2ccc(C(F)(F)F)cc2)nc2c1CSCC2	7.32%
